Measurements as given in PubChem BioAssay (Tox21).
Values joined by “and” are separate entries in the source; they are usually repeats but may differ in a detail not shown here. Equal entries are not always repeated. Inconclusive results are not listed. Active and inactive are the calls of the source. Unless noted, calls follow the shape of the dose curve; as a rule, active = well fitted curve in the direction sought with a large enough effect in the repeat runs; inconclusive = weak or mixed curves; inactive = no such curve, though single readings can be large; an effect the other way counts as inactive or inconclusive.

Legend:
[1] = biological target: Progesterone receptor (Homo sapiens) (UniProt P06401); test: qHTS assay to identify small molecule antagonists of the progesterone receptor (PR) signaling pathway (AID 1346795; active = well fitted inhibition curve with a large enough effect in the signal ratio in the repeat runs, not every such curve was filed as active; the % refers to the signal ratio)
How it was run: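 Read-out is fluorescence from the LiveBLAzer B/G FRET substrate, cleaved by a UAS-controlled beta-lactamase in PR-UAS-bla HEK293T cells after 16 hr exposure to compound plus 1 nM promegestone (final), followed by 2 hr at room temperature.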

[2] = qHTS assay to identify small molecule antagonists of the progesterone receptor (PR) signaling pathway - cell viability counter screen (AID 1346798);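 also: HEK293T PR-UAS-bla cells stimulated with the agonist R5020; series mostly up to about 92 µM; nearly all actives have a fitted effect of over 50% in size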
How it was run: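 HEK293T PR-UAS-bla, 2% charcoal-stripped FBS; 4 hr pre-plate; cpd + R5020, 16 h 37C; LiveBLAzer read first; then CellTiter-Glo 30 min RT, luminescence.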

[3] = qHTS assay to identify small molecule antagonists of the TGF-beta/Smad signaling pathway - cell viability counter screen (AID 1346824); also: nearly all actives have a fitted effect of over 50% in size
How it was run: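 Cytotoxicity counter-screen run in the same wells as the beta-lactamase Smad reporter read: CellTiter-Glo luminescence after 30 min at room temperature. HEK 293T SBE-bla cells had 5 hr compound exposure at 37 C with TGF-beta1 (0.25 ng/mL stock).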

[4] = qHTS assay to identify small molecule agonists of the TGF-beta/Smad signaling pathway - cell viability counter screen (AID 1346829); also: top concentration of the series differs between compounds; nearly all actives have a fitted effect of over 45% in size
How it was run: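 After overnight seating at 37 C and 5% CO2, reporter cells got compounds for 5 hr and FRET substrate for 2 hr; cell viability then came from CellTiter-Glo luminescence.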

[5] = qHTS assay to identify small molecule agonists of the TGF-beta/Smad signaling pathway (AID 1346859; active = well fitted activation curve with a large enough effect in the signal ratio in the repeat runs, not every such curve was filed as active; the % refers to the signal ratio; also: series mostly up to about 77 µM)
How it was run: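 SBE-bla HEK 293T, 4,000 cells/well, plated o/n; cpd in DMSO, 5 hr, 37 C/5% CO2; B/G FRET substrate 2 hr RT; ex 405, em 460/530 nm.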

[6] = biological target: Thyrotropin-releasing hormone receptor (Homo sapiens) (UniProt P34981); test: qHTS assay to identify small molecule agonists of the thyrotropin-releasing hormone receptor (TRHR) signaling pathway (AID 1346891; calls by dose curve; also: series mostly up to about 58 µM)
How it was run: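 Intracellular calcium rise, read as fluorescence every second for 3 min, served as the agonist signal in dye-loaded HEK293 cells expressing TRHR; each compound ran at 15 concentrations in triplicate.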

[7] = Human pregnane X receptor (PXR) small molecule agonists, qHTS cell viability counter screen (AID 1346977); also: nearly all actives have a fitted effect of over 50% in size; also: potency is read from the fitted curve at half-maximal effect
How it was run: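 PXR-Luc HepG2, 2,000 cells/well, 5% charcoal-stripped FBS; 5hr settle; cpd 24hr, 37C/5% CO2; CellTiter-Fluor at 23hr, read 1hr later (fluorescence).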

[8] = Caspase-3/7 induction in HepG2 cells by small molecules, qHTS assay (AID 1346978); also: nearly all actives have a fitted effect of over 15% in size
How it was run: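 Caspase-3/7 induction was measured by Caspase-Glo 3/7 luminescence (30 min, room temperature) after a 17 hr compound exposure of wild-type HepG2 cells seeded at 2,000 per well and pre-incubated 5 hr.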

[9] = Caspase-3/7 induction in CHO-K1 cells by small molecules, qHTS cell viability counter screen (AID 1346979); also: nearly all actives have a fitted effect of over 35% in size; also: potency is read from the fitted curve at half-maximal effect
How it was run: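 Cells (CHO-K1, wild type) are plated at 1,500 per well and incubated 5hr. Test compounds in DMSO are then pinned in, followed by 16hr at 37C and 5% CO2. Viability is read by CellTiter-Fluor fluorescence after 1hr.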

[10] = Caspase-3/7 induction in CHO-K1 cells by small molecules, qHTS assay (AID 1346980); also: nearly all actives have a fitted effect of over 15% in size
How it was run: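 Luminescent Caspase-Glo 3/7 read (30min, room temperature) quantified apoptosis induction. Cells were wild-type CHO-K1, treated with compound for 17hr at 37 C and 5% CO2.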

[11] = Caspase-3/7 induction in HepG2 cells by small molecules, qHTS cell viability counter screen (AID 1346981); also: series mostly up to about 92 µM; nearly all actives have a fitted effect of over 30% in size
How it was run: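 Fluorescence read-out of live-cell protease activity (CellTiter-Fluor) after 1 hr with reagent. This was measured in the same wells as the caspase-3/7 luminescence, on HepG2 cells exposed to DMSO-dissolved compounds for 16 hr at 37 C.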

[12] = biological target: Nuclear receptor subfamily 1 group I member 2 (Rattus norvegicus) (UniProt Q9R1A7); test: Rat pregnane X receptor (rPXR) activation by small molecules, qHTS assay (AID 1346983); details: rPXR luciferase reporter cells, One-Glo luminescence, 24 h; active compounds read high; also: nearly all actives have a fitted effect of over 20% in size
How it was run: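 Luminescent readout (One-Glo luciferase, 30 min room temperature) followed 24 hr compound treatment at 37 C of rPXR cells plated 2,000 per well and preincubated 5hr; qHTS format with compounds delivered in DMSO.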

[13] = biological target: Nuclear receptor subfamily 1 group I member 2 (Homo sapiens) (UniProt O75469); test: CYP3A4 induction through human pregnane X receptor (PXR) by small molecules, qHTS assay (AID 1346984); also: nearly all actives have a fitted effect of over 40% in size
How it was run: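 HepG2-derived DPX-2 line carrying PXR plus a CYP3A4-promoter luciferase reporter; cells plated 5 hr, compound-exposed 24 hr at 37C. CYP3A4 activity probed with 3uM (final) Luciferin-IPA for 3hr, then luciferase read after One-Glo.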

[14] = biological target: Acetylcholinesterase (Homo sapiens) (UniProt P22303); test: Acetylcholinesterase (AChE) small molecule antagonists: colormetric cell-based qHTS assay (AID 1347395; calls by dose curve; also: nearly all actives have a fitted effect of over 30% in size; also: potency is read from the fitted curve at half-maximal effect)
How it was run: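 Colorimetric read-out: DTNB detects thiocholine released when cellular AChE in SH-SY5Y cells hydrolyses acetylthiocholine. Cells attached overnight, received compound for 30 min at 37 C, then substrate mix for 90 min at 37 C.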

[15] = biological target: Acetylcholinesterase (Homo sapiens) (UniProt P22303); test: Acetylcholinesterase (AChE) small molecule antagonists: enzyme-based qHTS assay (AID 1347397; calls by dose curve; also: nearly all actives have a fitted effect of over 55% in size; also: potency is read from the fitted curve at half-maximal effect); details: Potency: AChE enzyme activity inhibition; outcome: AChE enzyme activity inhibition
How it was run: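 First, recombinant human AChE (50 mU/mL as dispensed) received test compound or DMSO. Second, plates stood 30 min at room temperature. Third, DTNB and acetylthiocholine were added, followed by 10 min at room temperature and colorimetric detection.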

[16] = biological target: Acetylcholinesterase (Homo sapiens) (UniProt P22303); test: Acetylcholinesterase (AChE) small molecule antagonists: fluorescence cell-based qHTS assay (AID 1347398; calls by dose curve; also: nearly all actives have a fitted effect of over 50% in size; also: potency is read from the fitted curve at half-maximal effect); details: Potency: AChE activity; outcome: AChE activity
How it was run: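 Homogeneous quantitative HTS format. SH-SY5Y cells seeded at 2,000 per well settle overnight at 37 C. Compound pretreatment runs 30 min (37 C, 5% CO2); substrate/probe mix then reacts 40 min at RT before reading 490/520 nm.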

[17] = biological target: Thyrotropin-releasing hormone receptor (Homo sapiens) (UniProt P34981); test: qHTS assay to identify small molecule antagonists of the thyrotropin-releasing hormone receptor (TRHR) signaling pathway (AID 1346877; active = well fitted inhibition curve with a large enough effect in the repeat runs, not every such curve was filed as active; also: series mostly up to about 51 µM)
How it was run: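 HEK293/TRHR cells, 18 h, 37 °C; Ca2+ dye 2 h; cpd 5 min RT; TRH 1 nM final; fluorescence read 3 min, 1 s intervals; 15 concs, triplicate.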

[18] = biological target: Nuclear receptor subfamily 1 group I member 2 (Homo sapiens) (UniProt O75469); test: Human pregnane X receptor (PXR) small molecule agonists, qHTS assay (AID 1346982); also: nearly all actives have a fitted effect of over 35% in size; also: potency is read from the fitted curve at half-maximal effect
How it was run: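 HepG2 PXR-Luc reporter line, 5% charcoal-stripped FBS; 5 hr pre-incubation, compound (DMSO) 24 hr at 37 C/5% CO2; ONE-Glo 30 min RT; luminescence read-out.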

[19] = biological target: Nuclear receptor subfamily 1 group I member 2 (Homo sapiens) (UniProt O75469); test: Human pregnane X receptor (PXR) activation by small molecules, qHTS assay (AID 1346985); also: nearly all actives have a fitted effect of over 40% in size
How it was run: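 DPX-2 cells (HepG2 co-transfected with a PXR response element and a CYP3A4-promoter luciferase construct) were seeded at 2,000 per well, rested 5 hr at 37C, then exposed to DMSO-dissolved compounds for 24 hr. Activation was read as luciferase luminescence.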

[20] = qHTS assay to identify small molecule agonists of the progesterone receptor (PR) signaling pathway - cell viability counter screen (AID 1346799; calls by dose curve; also: nearly all actives have a fitted effect of over 45% in size; also: potency is read from the fitted curve at half-maximal effect)
How it was run: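 Luminescence from CellTiter-Glo, added after the beta-lactamase FRET read in the same wells, gave cytotoxicity in PR-UAS-bla HEK293T cells treated with compounds for 16 hr at 37C.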
% is scaled to controls: 0 for no effect and ±100 for the full control effect.

Acetylcholinesterase (Homo sapiens), sequence (P22303 whole entry, looked up): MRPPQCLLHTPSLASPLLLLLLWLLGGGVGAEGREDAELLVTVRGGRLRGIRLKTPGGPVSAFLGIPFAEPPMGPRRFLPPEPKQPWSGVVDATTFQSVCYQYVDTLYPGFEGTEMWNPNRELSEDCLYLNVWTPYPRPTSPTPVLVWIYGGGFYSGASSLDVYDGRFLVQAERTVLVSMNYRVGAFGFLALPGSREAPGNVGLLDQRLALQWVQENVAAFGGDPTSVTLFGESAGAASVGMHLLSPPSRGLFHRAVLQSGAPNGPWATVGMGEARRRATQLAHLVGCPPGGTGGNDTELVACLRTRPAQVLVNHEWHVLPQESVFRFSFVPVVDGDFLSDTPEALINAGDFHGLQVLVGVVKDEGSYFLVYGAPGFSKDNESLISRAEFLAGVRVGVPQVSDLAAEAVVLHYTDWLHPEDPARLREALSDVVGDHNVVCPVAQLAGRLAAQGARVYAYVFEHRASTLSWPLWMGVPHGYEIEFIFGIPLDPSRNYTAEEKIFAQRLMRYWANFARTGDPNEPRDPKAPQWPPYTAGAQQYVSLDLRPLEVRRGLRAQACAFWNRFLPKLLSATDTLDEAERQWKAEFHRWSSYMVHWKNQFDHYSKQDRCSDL
Progesterone receptor (Homo sapiens), sequence (P06401 whole entry, looked up): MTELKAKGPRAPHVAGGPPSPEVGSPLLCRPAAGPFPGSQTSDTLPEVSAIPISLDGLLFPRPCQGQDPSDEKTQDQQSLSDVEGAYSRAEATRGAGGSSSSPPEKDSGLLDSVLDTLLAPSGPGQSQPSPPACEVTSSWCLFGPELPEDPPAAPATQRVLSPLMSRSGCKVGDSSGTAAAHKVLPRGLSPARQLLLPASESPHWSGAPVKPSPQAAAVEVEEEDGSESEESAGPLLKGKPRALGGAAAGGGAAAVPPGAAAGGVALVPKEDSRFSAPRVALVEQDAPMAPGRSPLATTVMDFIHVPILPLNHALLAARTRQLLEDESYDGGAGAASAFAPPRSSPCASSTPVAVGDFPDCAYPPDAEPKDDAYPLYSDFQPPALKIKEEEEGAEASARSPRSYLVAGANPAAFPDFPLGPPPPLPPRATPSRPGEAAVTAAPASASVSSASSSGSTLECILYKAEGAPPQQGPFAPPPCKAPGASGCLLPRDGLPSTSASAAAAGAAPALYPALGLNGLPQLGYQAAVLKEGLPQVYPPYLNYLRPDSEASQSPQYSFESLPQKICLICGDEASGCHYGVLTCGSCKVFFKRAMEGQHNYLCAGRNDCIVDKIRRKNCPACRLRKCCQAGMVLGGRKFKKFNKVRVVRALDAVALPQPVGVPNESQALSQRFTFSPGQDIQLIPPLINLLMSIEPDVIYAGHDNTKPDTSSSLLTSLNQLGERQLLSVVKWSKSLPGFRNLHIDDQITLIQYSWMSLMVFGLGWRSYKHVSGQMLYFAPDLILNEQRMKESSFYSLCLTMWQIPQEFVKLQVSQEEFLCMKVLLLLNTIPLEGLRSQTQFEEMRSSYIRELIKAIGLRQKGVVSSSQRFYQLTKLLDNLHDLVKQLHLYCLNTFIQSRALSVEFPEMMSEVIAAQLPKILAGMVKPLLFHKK
Thyrotropin-releasing hormone receptor (Homo sapiens), sequence (P34981 whole entry, looked up): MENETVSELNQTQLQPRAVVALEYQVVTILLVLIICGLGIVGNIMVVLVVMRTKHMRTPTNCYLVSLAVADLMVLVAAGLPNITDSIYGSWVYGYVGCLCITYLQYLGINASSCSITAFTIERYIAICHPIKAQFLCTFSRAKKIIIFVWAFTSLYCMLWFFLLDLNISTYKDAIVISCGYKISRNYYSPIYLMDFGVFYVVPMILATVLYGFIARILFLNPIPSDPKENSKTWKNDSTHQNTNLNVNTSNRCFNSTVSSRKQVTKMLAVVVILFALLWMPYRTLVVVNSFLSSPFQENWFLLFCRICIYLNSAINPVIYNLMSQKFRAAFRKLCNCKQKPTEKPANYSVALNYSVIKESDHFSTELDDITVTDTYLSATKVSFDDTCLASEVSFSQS
Nuclear receptor subfamily 1 group I member 2 (Homo sapiens), sequence (O75469 whole entry, looked up): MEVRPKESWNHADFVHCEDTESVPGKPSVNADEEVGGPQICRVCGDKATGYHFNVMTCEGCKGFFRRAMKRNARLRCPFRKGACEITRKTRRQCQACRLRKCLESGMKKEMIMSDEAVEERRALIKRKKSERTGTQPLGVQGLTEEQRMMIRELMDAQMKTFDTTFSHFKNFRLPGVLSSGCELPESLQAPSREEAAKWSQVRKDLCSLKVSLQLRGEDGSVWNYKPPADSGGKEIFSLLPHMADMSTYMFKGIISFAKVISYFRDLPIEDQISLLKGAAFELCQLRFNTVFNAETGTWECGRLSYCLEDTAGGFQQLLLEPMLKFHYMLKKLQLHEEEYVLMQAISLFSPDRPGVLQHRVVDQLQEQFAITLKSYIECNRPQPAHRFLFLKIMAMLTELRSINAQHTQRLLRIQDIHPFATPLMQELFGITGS
Nuclear receptor subfamily 1 group I member 2 (Rattus norvegicus), sequence (Q9R1A7 whole entry, looked up): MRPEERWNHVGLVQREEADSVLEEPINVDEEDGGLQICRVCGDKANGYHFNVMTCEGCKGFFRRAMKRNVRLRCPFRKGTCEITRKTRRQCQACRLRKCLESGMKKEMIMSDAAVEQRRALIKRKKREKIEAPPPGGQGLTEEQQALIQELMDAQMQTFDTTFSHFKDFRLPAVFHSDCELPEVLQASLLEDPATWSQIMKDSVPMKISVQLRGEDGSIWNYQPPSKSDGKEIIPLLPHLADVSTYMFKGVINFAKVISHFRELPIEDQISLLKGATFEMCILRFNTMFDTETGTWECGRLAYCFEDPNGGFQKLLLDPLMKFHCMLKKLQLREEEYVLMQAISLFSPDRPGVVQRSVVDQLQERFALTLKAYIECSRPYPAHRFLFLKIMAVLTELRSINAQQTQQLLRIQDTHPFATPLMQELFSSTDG

CN1C(=O)CN=C(c2ccccc2)c2cc([N+](=O)[O-])ccc21
inactive: Potency [1] | Potency [2] | Potency [3] | Potency [4] | outcome [5] | outcome [6] | Potency [7] | Potency [8] | Potency [9] | Potency [10] | Potency [11] | max activation [12] 8.45% | outcome [13] | Potency [14] | Potency [15] | Potency [16]

Cc1ccccc1
inactive: Potency [1] | Potency [2] | Potency [3] | Potency [4] | outcome [5] | Potency [17] | outcome [6] | Potency [7] | Potency [8] | Potency [9] | Potency [10] | Potency [11] | Potency [18] | outcome [13] | Potency [19] | Potency [14] | Potency [15] | Potency [16]

O=C1NC(=O)C(=O)C(=O)N1
inactive: Potency [1] | Potency [2] | Potency [3] | Potency [4] | outcome [5] | Potency [7] | Potency [8] | Potency [9] | Potency [10] | Potency [11] | Potency [18] | Potency [14] | Potency [15] | Potency [16]

CNC(=O)Oc1cccc(N=CN(C)C)c1
inactive: Potency [1] | Potency [2] | Potency [3] | Potency [4] | outcome [5] | Potency [17] | outcome [6] | Potency [7] | Potency [8] | Potency [10] | Potency [11] | Potency [18]
active: Potency [14] 3.99 µM | Potency [15] 20 µM | Potency [16] 3.56 µM

CCOC(C(=O)OCCN(C)C)(c1ccccc1)c1ccccc1
inactive: Potency [1] | Potency [2] | Potency [3] | Potency [4] | outcome [5] | Potency [17] | outcome [6] | Potency [8] | Potency [9] | Potency [10] | Potency [11] | Potency [14] | Potency [15] | Potency [16]
active: Potency [18] 13.3 µM

Clc1ccc2ccccc2c1
inactive: Potency [1] | Potency [2] | Potency [4] | outcome [5] | Potency [17] | outcome [6] | Potency [7] | Potency [8] | Potency [9] | Potency [10] | Potency [18] | Potency [14] | Potency [15] | Potency [16]

CCOC(=O)C1OC1(C)c1ccccc1 (centres undefined)
inactive: Potency [1] | Potency [2] | Potency [3] | Potency [4] | outcome [5] | outcome [6] | Potency [7] | Potency [8] | Potency [9] | Potency [10] | Potency [11] | Potency [18] | Potency [14] | Potency [15] | Potency [16]

CC(C)CCCCCCCOC(=O)c1ccccc1C(=O)OCCCCCCCC(C)C
inactive: Potency [1] | Potency [2] | Potency [3] | Potency [4] | outcome [5] | Potency [17] | outcome [6] | Potency [7] | Potency [9] | Potency [11] | Potency [14] | Potency [15] | Potency [16]

C[C@H](N)[C@H](O)c1ccc(O)c(O)c1
inactive: Potency [1] | Potency [2] | Potency [4] | outcome [5] | outcome [6] | Potency [7] | Potency [8] | Potency [9] | Potency [10] | Potency [11] | Potency [18] | max activation [12] -1.11% | outcome [13] | Potency [19] | Potency [14] | Potency [15]
active: Potency [16] 0.776 µM

CCCCCCCCP(=O)(O)O
inactive: Potency [1] | Potency [3] | Potency [4] | outcome [5] | outcome [6] | Potency [7] | Potency [8] | Potency [9] | Potency [11] | Potency [14] | Potency [15] | Potency [16]
active: Potency [20] 27.3 µM

O=[N+]([O-])/C=C/c1ccccc1
inactive: Potency [2] | Potency [20] | Potency [3] | Potency [4] | outcome [5] | outcome [6] | Potency [10]
active: Potency [7] 24.7 µM and 19.3 µM | Potency [9] 6.97 µM and 12.2 µM
